TCR CD3 inh = inhibitors of human TCR-CD3 interaction. 360,000 tested, 0.37% active. TAMRA-labeled TCR probe fluorescence, biochemical. inhibition, % at 9.4 µM;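 note: recombinant mutant TCR 2C K166C tagged with TAMRA read by polarization; 0% = receptor in buffer alone and 100% = receptor with positive control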
PME-1 inh = PME-1 (human) inhibition; AID 2130; 320,000 tested, 0.53% active; inhibition, % at 5.9 µM; Q9Y570; recombinant PME-1, FP-Rh probe fluorescence polarization;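 active = inhibition above the campaign mean of all compounds plus 3 SD, cut at about 26% in these data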;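 note: competitive labeling of PME-1 active site by serine hydrolase directed probe; 0% = PME-1 with DMSO and 100% = wells lacking PME-1 enzyme; inhibitors block probe labeling so polarization falls and inhibition rises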
Target sequence (Q9Y570 whole entry, looked up): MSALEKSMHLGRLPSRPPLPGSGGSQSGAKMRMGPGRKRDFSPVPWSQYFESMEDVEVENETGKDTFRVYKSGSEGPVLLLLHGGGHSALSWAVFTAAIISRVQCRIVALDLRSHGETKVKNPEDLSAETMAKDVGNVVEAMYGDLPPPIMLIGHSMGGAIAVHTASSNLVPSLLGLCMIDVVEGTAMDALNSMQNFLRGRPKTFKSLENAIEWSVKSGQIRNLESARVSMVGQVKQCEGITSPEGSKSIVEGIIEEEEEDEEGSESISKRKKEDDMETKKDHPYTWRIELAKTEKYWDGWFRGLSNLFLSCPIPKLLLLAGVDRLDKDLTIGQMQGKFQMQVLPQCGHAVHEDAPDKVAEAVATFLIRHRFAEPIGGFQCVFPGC
Fam108B counter = blocks mouse Fam108B hydrolase in RBBP9 counter-screen. inhibition, % at 9.51 µM. recombinant Fam108B, FP-Rh probe fluorescence polarization. 300,000 tested, 0.33% active. AID 1947;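 active = inhibition above the screen mean inhibition plus 3 SD, computed separately per campaign, cut at about 18% in these data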;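 note: inhibitors lower polarization as less probe binds the enzyme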
PAD4 inh = PAD4 (human) enzyme inhibition. Q9UM07. recombinant PAD4, RCA probe fluorescence polarization. inhibition, % at 6.36 µM. 330,000 tested, 0.41% active;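 active = percent inhibition above a cutoff equal to the mean of all tested compounds plus 3 SD, cut at about 15% in these data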;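 note: 0% = PAD4 with RCA probe and DMSO and 100% = probe without PAD4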
PRMT1 FP inh = PRMT1 (human) inhibition, primary screen; 370,000 tested, 1.3% active; inhibition, % at 2.79 µM; recombinant PRMT1, activity-based probe fluorescence polarization;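 active = inhibition above about 21% made by adding two undisclosed values, limit read from the data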
Target sequence (Q99873 whole entry, looked up): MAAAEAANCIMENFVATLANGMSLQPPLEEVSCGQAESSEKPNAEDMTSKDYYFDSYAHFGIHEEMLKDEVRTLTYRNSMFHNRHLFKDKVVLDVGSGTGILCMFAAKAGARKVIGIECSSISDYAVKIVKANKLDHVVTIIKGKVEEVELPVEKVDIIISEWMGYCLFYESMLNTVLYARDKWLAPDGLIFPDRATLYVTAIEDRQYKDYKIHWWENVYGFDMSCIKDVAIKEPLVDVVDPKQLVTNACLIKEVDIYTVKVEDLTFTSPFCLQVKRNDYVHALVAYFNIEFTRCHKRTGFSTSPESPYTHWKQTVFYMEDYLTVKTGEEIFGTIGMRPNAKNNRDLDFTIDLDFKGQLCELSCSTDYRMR
SIAE inh = human SIAE inhibition, primary screen; Q9HAT2; SIAE FP-Rh probe binding, fluorescence polarization; inhibition, % at 9.66 µM; 370,000 tested, 0.69% active; AID 1053197;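 active = inhibition above a cutoff: mean of compounds within the control limits plus 3 SD of those, cut at about 17% in these data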;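 note: 0% = plate median of compound wells and 100% = probe without SIAE protein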
Fam108b confirm = Fam108b (mouse) hydrolase inhibition, confirmation assay; shares compounds with Fam108B counter; recombinant Fam108b, FP-Rh probe fluorescence polarization; inhibition, % at 9.51 µM; 930 tested, 44% active; AID 1978;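 active = inhibition above a limit from the primary screen, the mean over all compounds plus 3 SD, cut at about 19% in these data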;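 note: 0% = median of active Fam108b wells and 100% = catalytically dead S170A mutant; inhibitors free the probe so polarization falls as inhibition rises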
Fam108b inh = mouse ABHD17B inhibition; shares compounds with Fam108B counter; recombinant Fam108b, gel-based ABPP, fluorophosphonate probe; inhibition, % at 20 µM; 260 tested, 44% active; AID 588649; in the data active = inhibition above about 40%
PAD4 FP conf = confirmation of human PAD4 inhibitors; shares compounds with PAD4 inh; recombinant PAD4, RCA probe fluorescence polarization; inhibition, % at 6.36 µM; 1,200 tested, 28% active;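 active = mean inhibition across replicates above the hit cutoff set by the earlier primary screen, cut at about 15% in these data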;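 note: inhibitors block active-site labeling by the probe so polarization falls; 0% = PAD4 with probe and DMSO and 100% = probe without PAD4 enzyme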
BSA probe FL = BSA probe counter-screen for TCR-CD3 inhibitors. shares compounds with TCR CD3 inh. TAMRA-labeled BSA probe fluorescence counterscreen. inhibition, % at 9.4 µM. 1,200 tested, 10% active. AID 652035; in the data active = inhibition above about 23%;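 note: 0% = buffer low control and 100% = reference high control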
TCR-CD3 conf = TCR-CD3 interaction inhibition, confirmation; shares compounds with TCR CD3 inh; TAMRA-labeled TCR probe fluorescence binding assay; inhibition, % at 9.4 µM; 1,200 tested, 48% active; AID 652036
PRMT1 confirm = confirmation of human PRMT1 inhibitors | shares compounds with PRMT1 FP inh | recombinant His-PRMT1, activity-based probe fluorescence polarization | inhibition, % at 2.79 µM | 3,300 tested, 42% active;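 active = mean inhibition across replicates above the hit cutoff derived for the earlier primary screen, cut at about 22% in these data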
SIAE inh conf = confirmation of human SIAE inhibitors | inhibition, % at 9.66 µM | SIAE FP-Rh activity-based probe, fluorescence polarization | 2,300 tested, 13% active | shares compounds with SIAE inh;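 active = mean inhibition of the replicates above the hit cutoff set in the primary screen, cut at about 17% in these data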;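 note: 0% = SIAE with DMSO and probe and 100% = probe without SIAE; inhibitors lower polarization as more probe stays unbound to SIAE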
Active calls of the source: *; / = no result given; + = active, no number. Only some compounds are listed: those with a hit (about 2.6% of all), similar ones and a draw of the others. Cut-off read from the data, not from the text of the source, unless noted: active = inhibition above about 19%; inactive = the rest.

SMILES | TCR CD3 inh | PME-1 inh | Fam108B counter | PAD4 inh | PRMT1 FP inh | SIAE inh | Fam108b confirm | SIAE inh conf | others
COc1ccc(OCC(=O)NC(=S)Nc2ccccc2F)cc1 | 1 | -19 | -1 | 0 | 4 | 7 | / | /
Nc1ccccc1N=Nc1ccccc1N | -5 | 10 | 4 | -5 | 4 | 8 | / | /
CCn1nc([N+](=O)[O-])c(C(C#N)c2nc3cc(C(F)(F)F)ccc3s2)c(Cl)c1=O (stereo not given) | 1 | 56* | 43* | 14 | 28* | 23* | 38* | 18* | Fam108b inh=65*;PRMT1 confirm=31*
COC(=O)[C@H](CC(C)C)N(CCc1cn(Cc2ccc(C)cc2)nn1)S(=O)(=O)c1ccccc1Br | / | / | / | / | -3 | -7 | / | /
COc1ccc(NC(=O)c2cccc(N3C(=O)c4ccc(C(=O)Nc5ccc(OC)c(O)c5)cc4C3=O)c2)cc1O | 1 | 20 | 21* | -1 | 3 | 23* | 26* | 5
Cc1ccc2c(c1)C1CS(=O)(=O)N(Cc3ccccc3)CN1C2 (stereo not given) | / | / | / | / | 3 | -5 | / | /
Cc1c(O)ccc(/C(Cc2ccc3ccccc3n2)=N\O)c1O | -4 | 50* | 25* | -5 | -2 | 52* | 29* | 42*
COc1cc(N=Nc2cccc(S(N)(=O)=O)c2)c2ccccc2c1N | 1 | 30* | 34* | -11 | -8 | 26* | 14 | -2
COc1cc(/C=N/NC(=O)c2ccc(CSc3nc4ccccc4[nH]3)cc2)ccc1O | -7 | -32 | 24* | -6 | 2 | 19* | 2 | 3
Cc1ccc(CN2C(C(=O)NC3CCCC3)CSCCS2(=O)=O)cc1 (stereo not given) | / | / | / | / | 5 | -6 | / | /
Oc1c(Br)cc(Br)cc1/C=N/NC(=S)N[C@H]1CC2C=CC1C2 (stereo not given in full) | 32* | 26 | 18* | -3 | -5 | 24* | 8 | 24* | BSA probe FL=-12;TCR-CD3 conf=38*
Cc1cc2nc3ccc(N(C)C)cc3nc2cc1N | 93* | 40* | 32* | 29* | 70* | 30* | 19* | 32* | PAD4 FP conf=31*;BSA probe FL=48*;TCR-CD3 conf=72*
C/C(=N\NC(=O)c1cc2ccccc2cc1O)c1cccs1 | 3 | -6 | 19* | -2 | -4 | 28* | -6 | 1
O=C1c2ccccc2C2=Nc3ccccc3SC(c3cccc(F)c3)C12 (stereo not given) | -2 | 19 | 22* | -5 | 3 | 18* | -20 | -10
COc1cccc(/C=N/NC(=O)CNC(=O)COc2ccccc2)c1O | 0 | -1 | 0 | 1 | -4 | 4 | / | /
COc1ccc(OC)c(-c2csc(NC(=O)CSc3ccc(Br)cc3)n2)c1 | 7 | -1 | 17 | -1 | -2 | 2 | / | /
Cc1ccc(-c2cc(C(=O)Nc3ccncc3)c3ccccc3n2)cc1 | 6 | -15 | -4 | -2 | -3 | -3 | / | /
CCOc1ccc(N(CC(=O)NC2CCCC2)C(=O)Cn2nnc(-c3ccc(C)o3)n2)cc1 | 14 | / | / | / | 2 | 3 | / | /
O=C1c2ccccc2CC1Sc1nnc(-c2ccncc2)o1 (stereo not given) | 7 | 2 | -9 | 3 | -3 | 1 | / | /
O=C(NCC1CCCO1)c1cc2c([nH]c3ccccc32)c(-c2cccc(Cl)c2)n1 (stereo not given) | / | -44 | -29 | -3 | / | / | / | /
COc1ccc(OC)c(/C=C2\S/C(=N/NC(=O)c3ccc4ccccc4c3)NC2=O)c1 | 1 | 23 | 32* | 1 | -1 | 19* | 15 | 9
Cc1cnc(C(=O)OCC(=O)c2ccc(-c3ccccc3)cc2)cn1 | 3 | -3 | -1 | 1 | 1 | 2 | / | /
CSC[C@@H]1NC(=S)N(c2ccc(C)cc2)C1=O | -1 | 60* | 31* | -14 | 0 | 52* | 50* | -110 | Fam108b inh=40*
C=CCN(Cc1ccc(OC)cc1OC)C(C#CCCCC)c1ccccc1 (stereo not given) | / | / | / | / | -2 | -4 | / | /
CC(C)c1ccc(C2C3=C(CC(C)(C)CC3=O)NC3=C2C(=O)c2ccccc23)cc1 (stereo not given) | 3 | 11 | 23* | 0 | 17 | 23* | 4 | 2
SMILES | TCR CD3 inh | PME-1 inh | Fam108B counter | PAD4 inh | PRMT1 FP inh | SIAE inh | Fam108b confirm | SIAE inh conf | others
O=C(COC(=O)c1ccccc1C(=O)N1CCN(c2ccccc2)CC1)Nc1ccc(F)cc1 | 4 | 1 | 3 | 0 | 9 | 3 | / | /
Oc1ccccc1O | 3 | 2 | -1 | 4 | 16 | 4 | / | /
Cc1cc(C)cc(N2C(=O)c3nccnc3C2=O)c1 | -3 | -1 | -5 | -3 | -1 | 5 | / | /
O=[N+]([O-])c1ccc(O)c(-c2nc(-c3ccccc3)c(-c3cccs3)[nH]2)c1 | 4 | 5 | 26* | 0 | -3 | 17* | 4 | 7
CN(c1ccccc1)S(=O)(=O)c1ccc(NC(=O)c2nc(S(C)(=O)=O)ncc2Cl)cc1 | 1 | 47* | 32* | -7 | 40* | -6 | 24* | / | PRMT1 confirm=49*
COc1ccc(-c2[nH]c(-c3cc(OC)c4c(c3)OCO4)nc2-c2ccccc2)cc1 | 6 | 9 | 19* | 9 | 2 | 26* | -9 | -2
CN(C1CCCCC1)S(=O)(=O)c1ccc2c(c1)c(=O)c(C(=O)NCCCN1CCCC1)cn2C | -1 | 4 | -1 | -2 | -2 | -3 | / | /
O=C(NN1C(=O)/C(=C/c2ccc(O)c([N+](=O)[O-])c2)SC1=S)c1ccccc1Cl | -12 | -8 | 25* | -22 | 28* | -8 | 20* | / | PRMT1 confirm=15
O=S1(=O)c2c(cccc2N2CCSCC2)Oc2ccccc2CN1Cc1cn(Cc2ccc(Cl)cc2)nn1 | / | / | / | / | 1 | -2 | / | /
O=C(CCn1nnc(-c2cccs2)n1)N1CCCC1 | / | / | / | / | -1 | -5 | / | /
